Laboratory results from the supplement of paper PMC11417369.
Over roughly 25,000 sequences, “ln(normalized median fluorescence intensity)” has its median near 6.7; the highest 2% begin near 10. The entries come from a sample that favours the highest values as a whole.

These sequences were tested on PfHDP1 homeodomain (GST-tagged) (assay: gcPBM binding intensity (ln(normalized median fluorescence intensity)); higher = stronger DNA binding).
Summary of the method: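 Binding intensity is the highest Masliner-normalised natural-log median intensity over replicate spots in either probe orientation. To obtain it, GST-tagged P. falciparum DNA-binding domains made in E. coli were incubated for 1 h on an Agilent 4 × 180k array of primer-extended double-stranded 36-bp intergenic genomic probes plus negative controls. Detection used Alexa488 anti-GST antibody with scanning at 488 nm.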

Sequence	gcPBM binding intensity (ln)
AAAAAAAAGAAAGAAAGTACAAATTATAAAATGAAC [XGTACX_site860]	6.62
TTTTTAATTTATTGTGTGCACACAACTATGAGTTTT	10.3
AAATGAATATTCATAGTGCAATATATAAATGAAAAT	9.5
TGTATTCTCTTAGTAGTGCATTTGAAGATTATATAA	8.81
ATATATATATATGTACACATATATGTGTTTGTTTTT [GTGCAC_negctrl_site5]	8.99
TATAAACATTAAAGGTGTACAATTTAATTTCAATTT [XGTACX_site2944]	6.28
ATGTAGAAGTAATGCACACATATGTATATATATATA [CACACA_site2494]	10.5
TATATAACATATGGGACACACATGCAACTGTTATAT [CACACA_site3792]	6.89
TTTTGTTATTTTTCAGTGCAATATGATAATAATATA	9.56
TTATGGTGCAACATTATGCACACCGTTAAATAACTA [CACACA_site3846]	11.4
GTCTCCTTTATTTTTGGTACAGATAAGATAAAAGGA [XGTACX_site1591]	6.46
ATAATATCTTTATGTGTGCACATATATATATATATA	10.5
ATATATATTTTTTAAACACACACATAAATATTTGTG [CACACA_site8936]	6.94
ATAATGAACAAAGTAGTGCACTTTCCTTATCTTTTC	10.7
AATATTTATGGGTGCACACAAACATACATATATATA [CACACA_site3395]	10
GTATTTCTTTAATATACACACACCAAAACAAAAAAA [CACACA_site579]	6.98
TCATTAATCAGGTATGCATGCATAACTATTAAAAAT [TGCATGCA_site90]	6.46
AGCTCTTGTCATTTTGCACACACACCCGTATAGGTT [CACACA_site3056]	10.3
TTAAAGCTGACATATACACACATACATAAATTCATA [CACACA_site5377]	6.75
ATTTGTATATACATATGTACACATGTAGGCTCATAA [XGTACX_site1709]	6.92
TCATACATTTTCCTTGCACACATTTATAATTAATGG [CACACA_site4511]	8.55
TGCATATTACTTTTTCACATAAAAATGATCCGATTA [GTGCAC_negctrl_site526]	6.49
AAATTCCACCAACACACACACATATAAATAAATAAA [CACACA_site1233]	6.84
TTATATGCTCAATGTTGTACATGTAGATATATATAT [XGTACX_site8211]	9.77
CATACATACCTATATACACACATATAAAATAATATA [CACACA_site7290]	6.97
TTAGGAAGCTCACAAAATAAAGTGAAAAGAAGAAAA [XGTACX_negctrl_site572]	6.45
